CYP2C9 inhib – blockers of cytochrome P450 2C9 activity – biochemical, luminescence, ADME assay, primary screen; P11712; CYP2C9 Supersomes, luciferin-H conversion; inhibition, % at 5 µM; 20% of 96,000 active; AID 777, 2007;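 active means blocking of liver enzyme CYP2C9 beyond about 50% at 5 µM, limit read from the data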
sEH activator – soluble epoxide hydrolase activators, primary screen, biochemical, human sEH | Bifunctional epoxide hydrolase 2 (Homo sapiens), P34913 | purified human sEH enzymatic activity, activator screen | activation, % at 2 µM | 0.04% of 91,000 active | AID 717, 2007; in the data active means activation above about 37%
Target sequence (P34913 whole entry, looked up): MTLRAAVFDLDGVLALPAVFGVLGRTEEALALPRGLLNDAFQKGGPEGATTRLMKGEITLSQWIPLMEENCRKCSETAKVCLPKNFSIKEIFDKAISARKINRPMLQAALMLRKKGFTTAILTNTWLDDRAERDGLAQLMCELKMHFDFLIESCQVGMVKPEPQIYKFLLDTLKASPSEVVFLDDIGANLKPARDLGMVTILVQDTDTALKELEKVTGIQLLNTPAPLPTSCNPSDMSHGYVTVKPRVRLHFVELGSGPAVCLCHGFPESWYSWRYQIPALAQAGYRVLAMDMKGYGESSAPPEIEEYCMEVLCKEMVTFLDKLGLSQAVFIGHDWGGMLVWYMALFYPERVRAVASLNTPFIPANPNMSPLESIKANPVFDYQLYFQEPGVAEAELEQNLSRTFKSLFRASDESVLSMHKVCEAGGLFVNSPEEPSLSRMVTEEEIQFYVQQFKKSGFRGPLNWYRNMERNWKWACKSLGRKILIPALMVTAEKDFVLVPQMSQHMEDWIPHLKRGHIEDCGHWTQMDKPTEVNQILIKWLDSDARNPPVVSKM
CYP2C19 inhib – blockers of cytochrome P450 2C19 activity – biochemical, luminescence, ADME assay, primary screen. inhibition, % at 5 µM. CYP2C19 Supersomes, luciferin-H EGE luminescence, 30 min. AID 778, 2007. P33261. 21% of 96,000 active;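 active means CYP2C19 inhibition above a set limit at 5 µM in the primary screen, cut at about 50% in these data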;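 further: plate controls were negative control wells for no effect and 2.5 mM tranylcypromine positive control for full effect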
CYP2C9 act – human CYP2C9 activators, primary screen, biochemical, luminescence. recombinant CYP2C9, luciferin-H conversion; active compounds read high; factor 1 = untreated enzyme, 0 = blocked. activation factor at 5 µM. 1.4% of 96,000 active;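 active means activation factor of 2 or more for CYP2C9 at a 5 µM dose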;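 further: 0 = sulfaphenazole-blocked wells and 1 = vehicle-only wells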
sEH inhibitor – soluble epoxide hydrolase inhibitors, primary screen, biochemical, human sEH; Bifunctional epoxide hydrolase 2 (Homo sapiens), P34913; recombinant human sEH enzymatic activity assay; inhibition, % at 2 µM; 0.34% of 91,000 active; AID 707, 2007; in the data active means inhibition above about 80%
CYP2C19 act – human CYP2C19 activators, primary screen, biochemical, luminescence | Cytochrome P450 2C19 (Homo sapiens), P33261 | recombinant CYP2C19, luciferin-H EGE luminescence; active compounds read high; 0 = fully inhibited enzyme, 1 = untreated enzyme | activation factor at 5 µM | 96,000 tested, under 10 active | AID 1025, 2008;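 active means activation factor of at least 2 at 5 µM in the primary screen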;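 further: 0 = wells with 2.5 mM tranylcypromine and 1 = vehicle-only wells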
* = called active by the depositor; x = no result given. Most compounds without a hit are left out; they make up all but 27% or so of the library.

SMILES	CYP2C9 inhib	sEH activator	CYP2C19 inhib	CYP2C9 act	sEH inhibitor	CYP2C19 act
CCOC(=O)c1cc2c(C(F)(F)F)cc(-c3ccccc3)nc2o1	25	x	7	0.7	x	0.9
COc1ccc(C(=O)Nc2cccnc2)cc1S(=O)(=O)N1CCOCC1	-14	1	2	1.1	-1	1
Cc1ccc(-n2c(C)cc(/C=N/NC(=O)CC3(C)OCCO3)c2C)c(C)c1	x	-1	x	x	4	x
CN1c2ccsc2C(O)=C(C(=S)Nc2ccccc2)S1(=O)=O	78*	3	12	0.2	-2	0.9
COc1ccccc1N1CCN(S(=O)(=O)c2ccc(Cl)s2)CC1	96*	-27	97*	0	26	0
O=C(O)C1C2CCC(C2)C1C(=O)Nc1nc2ccccc2s1 (stereo unspecified)	13	-5	3	0.9	5	1
COCCCNC(=O)c1ccc(N(C)S(C)(=O)=O)cc1	-20	3	-18	1.2	-1	1.2
COc1ccccc1NC(=O)c1cn(C)c(=O)c2cc(OC)c(OC)cc12	28	x	1	0.7	x	1
CCCNc1cc(C)c(C#N)c2nc3ccccc3n12	x	-2	x	x	6	x
CCCCN(C(=O)c1ccc(Cl)cc1)C1CC2CCC(C1)N2C (stereo unspecified)	-3	-4	22	1	4	0.8
O=C(C1CCC1)N1CCN(Cc2ccccc2)CC1	32	-4	93*	0.7	2	0.1
CCC(C)NS(=O)(=O)c1ccc(OCC(=O)NCC2CCCO2)cc1 (stereo unspecified)	11	7	16	0.9	-8	0.8
CCOC(=O)C1=C(C)SC2=NS(=O)(=O)CCN21	-2	x	40	1	x	0.6
Cn1c(SCc2ccc(F)cc2)nnc1-c1ccccn1	5	-17	88*	0.9	15	0.1
COc1ccc(-c2noc(N3CCC(C(=O)N4CCN(c5ccccn5)CC4)CC3)n2)cc1	38	4	49	0.6	-4	0.5
NC(=O)c1ncc(C(F)(F)F)cc1Oc1cccc(C(F)(F)F)c1	43	3	93*	0.6	-6	0.1
COc1cccc(NS(=O)(=O)c2ccc3c(c2)CCCN3C(C)=O)c1	56*	2	96*	0.4	-2	0
Cc1cc(C(F)(F)F)nn1CC(=O)Nc1ccc(Br)c2cccnc12	x	-7	x	x	7	x
O=C(O)C1CCCN1S(=O)(=O)c1ccccc1 (stereo unspecified)	x	-10	x	x	11	x
CCN(CC)C(=O)N1CCc2ccccc2C1CN1C(=O)c2ccccc2C1=O (stereo unspecified)	x	2	x	x	-2	x
CCC(C)NC(=O)CNS(=O)(=O)c1ccc(C)cc1 (stereo unspecified)	x	1	x	x	1	x
COc1cc(S(=O)(=O)NC2CCCCC2)ccc1F	-109	22	85*	2.1*	-24	0.2
O=C(CSc1nc(-c2ccccc2)cc(=O)[nH]1)N1CCOCC1	-1	-6	-4	1	9	1
CCn1nc2cc(C(=O)NCCc3cccs3)ccc2c1OC	4	-14	15	1	15	0.8
O=C(c1ccco1)N1CCN(C(=O)C2Cc3ccccc3CN2S(=O)(=O)c2ccc(F)cc2)CC1 (stereo unspecified)	38	x	76*	0.6	x	0.2
SMILES	CYP2C9 inhib	sEH activator	CYP2C19 inhib	CYP2C9 act	sEH inhibitor	CYP2C19 act
CCOC(=O)c1c(C)oc2ccc(O)cc12	-170	-5	8	2.7*	4	0.9
COc1ccc(-n2c(Cn3nnc4ccccc43)nnc2SCC(=O)O)cc1	-3	1	1	1	1	1
CCNC(=O)c1ccc(NS(=O)(=O)c2ccccc2)cc1	31	-12	30	0.7	10	0.7
COc1ccccc1CC(=O)Nc1ccc(-c2nnc(-c3ccco3)o2)cc1	23	x	23	0.8	x	0.8
COc1ccc(-c2n[nH]c(=S)n2C2CCCCC2)cc1	31	-18	79*	0.7	17	0.2
COc1ccc(OC)c(NC(=O)CSc2nnc(CNC(=O)COc3ccc(Cl)cc3)o2)c1	-10	5	61*	1.1	-1	0.4
CCn1ccnc1C(O)c1cccc(OC)c1 (stereo unspecified)	-10	4	52*	1.1	-4	0.5
COCCCn1cc(C(=O)c2cc(OC)ccc2OCC(=O)Nc2cc(C)on2)cc(C#N)c1=O	57*	-2	50*	0.4	1	0.5
CSC1=NCCN1C(=O)c1c(F)cccc1F	10	-7	11	0.9	7	0.9
CCc1nc(C)cn1S(=O)(=O)c1cc(Cl)c(OC)cc1Cl	-8	9	43	1.1	-9	0.6
CCN(CC1COc2ccccc2O1)C(=S)Nc1ccccc1 (stereo unspecified)	42	-2	56*	0.6	5	0.4
Clc1ccc(-c2nn3c(-c4ccncc4)nnc3s2)c(Cl)c1	15	x	84*	0.8	x	0.2
Cc1ccc(N2C(=O)c3ccc(C(=O)N4CCN(c5cccc(C)c5C)CC4)cc3C2=O)cc1	x	-4	x	x	6	x
COc1ccc(-c2noc(CCC(=O)NC3CCCCC3)n2)cc1OC	79*	-17	87*	0.2	19	0.1
O=C(O)c1ccc(CSc2nnnn2C2CCCCC2)cc1	-4	-8	-3	1	7	1
CCOC(=O)C1Cc2c([nH]c3ccccc23)C(C)N1 (stereo unspecified)	-11	-1	82*	1.1	3	0.2
COc1cc(C)ccc1OCCOc1cc(C)ccc1Cl	x	4	x	x	-7	x
Cc1cccc(N2CCCC2=Nc2ccc(Br)cc2C#N)c1	6	-1	2	0.9	2	1
CCOC(=O)N1CCC(NC(=O)Cn2cc3c(n2)CCCC3)CC1	-6	x	45	1.1	x	0.6
COC(=O)c1cc(C(=O)OC)n(Cc2ccc(Br)cc2)n1	58*	-9	91*	0.4	12	0.1
COc1ccc2cnn(-c3ccc(C)cc3)c(=O)c2c1OC	65*	-2	28	0.4	-4	0.7
COC(=O)c1ccc(NS(=O)(=O)c2cc(C)ccc2OC)cc1	55*	4	13	0.4	-1	0.9
CCOc1ccc(-c2nnc(SCc3nc4ccccc4[nH]3)n2N)cc1	13	-10	21	0.9	10	0.8
Cn1c2ccc(F)cc2c2ncn(Cc3ccco3)c(=O)c21	61*	1	51*	0.4	-2	0.5

Source: PubChem (several laboratories)
